Source: PubChem BioAssay (Tox21)
Active and inactive are the calls of the source. Calls follow the shape of the dose curve; as a rule, active = well fitted curve in the direction sought with a large enough effect in the repeat runs; inconclusive = weak or mixed curves; inactive = flat fitted curve, though single readings scatter.

Assay: qHTS assay to test for compound auto fluorescence at 590 nm (red) in HepG2 cells (AID 720674)
Settings: HepG2 autofluorescence, red 540/590 nm, 1 h; series mostly up to 91.3 µM; fluorescence, relative to Rose Bengal: at the top concentration
From the text: U.S. Tox21 Program National Center for Advancing Translational Sciences [NCATS] NIH Chemical Genomics Center [NCGC] U.S. Environmental Protection Agency [EPA] National Institutes of Environmental Health Sciences [NIEHS] National Toxicology Program [NTP] U.S. Food and Drug Administration [FDA] Tox21 Assay Overview: Compound auto fluorescence often interferes with screening of the compound library against various biological targets and signaling pathways. Some of these compounds may have fluorophoric properties. Such properties may interfere with the assay outputs resulting in false positives and/or negatives. To decrease such complications and ensure the compound activities are relevant in terms of biological response, the Tox21 10K compound library was screened for auto fluorescence. From the fluorophores used as reporter signals in our screening assays, the auto fluorescence equivalencies of compounds against three fluorophores have been evaluated: Triamterene, Fluorescein and Rose Bengal sodium for blue, green and red fluorescence, respectively. The fluorescence intensities were measured using Excitation/Emission wavelengths at 405/460nm, 485/535nm and 540/590nm for blue, green and red labels, respectively. This assay includes the red fluorescence data.
Tox21 Assay Protocol Summary: 2,000 HepG2 cells in 5 uL of culture medium (MEM containing 10% FBS) per well were dispensed into black wall/clear bottom 1536-well plates using a Multidrop Combi Dispenser (ThermoFisher Scientific, Waltham, MA). The assay plates were incubated overnight at 37 C to allow cell attachment to the well bottom, followed by the transfer of 23 nL compound or DMSO vehicle by a pintool work station (Kalypsys , San Diego, CA). After the assay plates were incubated for 1 hr at 37 C and 5% CO2, fluorescence intensities in the assay plates were measured by an Envision (PerkinElmer, Shelton, CT) plate reader using three labels for measuring blue, green and red fluorescence at […] 460, 535 and 590 nm respectively.
% is scaled to controls: 0 for no effect and ±100 for the full control effect.

Structure (SMILES)	fluorescence, relative to Rose Bengal	outcome
Cc1cc(-c2ccccc2)nnc1NCCN1CCOCC1	0.142% [at 46 µM] (inactive)	
Cc1cccc(Cl)c1	-0.0373% (inactive)	
CCOCCOCC	-0.298% [at 95.7 µM] (inactive)	
C[C@H]1[C@@H](c2ccccc2)NC(=O)N1C	-0.0172% (inactive)	
COc1ccc2c(c1)c1c3n2CCN(C)C3=NCC1	-0.178% [at 46 µM] (inactive)	
CCCSSCCC	-0.0158% (inactive)	
c1ccc2c(CC3=NCCN3)cccc2c1		inactive
CCC(=O)CC	-0.0744% (inactive)	
CC(O)CC(C)O (stereo not given)	0.0036% (inactive)	
O=C=NCC1CCCC(CN=C=O)C1 (stereo not given)	-0.14% (inactive)	
CCO[Si](CC)(OCC)OCC	0.0722% (inactive)	
CC(C)Cn1cnc2c1c(=O)n(C)c(=O)n2C	0.484% [at 46 µM] (inactive)	
CCCCC1CCC(O)CC1 (stereo not given)	-0.0183% (inactive)	
Cc1ncc([N+](=O)[O-])n1CC(C)O (stereo not given)	0.113% [at 46 µM] (inactive)	
NCc1ccc(S(N)(=O)=O)cc1	-0.36% [at 18.6 µM] (inactive)	
O=C(Cn1ccnc1[N+](=O)[O-])NCc1ccccc1	0.123% [at 46 µM] (inactive)	
CC12CCC(C1)C(C)(C)C2O (stereo not given)	-0.2% (inactive)	
c1ccc2cnccc2c1	0.0242% (inactive)	
CC(=O)C1C(=O)C=C(C)OC1=O (stereo not given)	0.0099% (inactive)	
CC1=NN(c2ccc(S(=O)(=O)O)cc2)C(=O)C1	0.108% (inactive)	

Structure (SMILES)	fluorescence, relative to Rose Bengal	outcome
C=CC/C=C/C	-0.37% [at 95.7 µM] (inactive)	
OC[C@@H](O)C(O)[C@@H](O)CO (stereo not given in full)	-0.0504% [at 95.7 µM] (inactive)	
CC(N)CCCC(C)(C)O (stereo not given)	-0.0669% [at 46 µM] (inactive)	
CC(=O)CC(=O)OC(C)(C)C	0.0819% (inactive)	
O/N=C/C=N/O	-0.635% (inactive)	
CC(=O)OCC(=O)Nc1cc(C#N)cc(NC(=O)COC(C)=O)c1Cl	-0.198% [at 46 µM] (inactive)	
CC1=C(C(=O)O)N2C(=O)[C@@H](NC(=O)[C@H](N)c3ccccc3)[C@H]2SC1	0.457% [at 46 µM] (inactive)	
O=C(O)[C@H](O)c1ccccc1	0.192% [at 46 µM] (inactive)	
CC1OCCC1=O (stereo not given)	-0.134% (inactive)	
CCCCOCCOC(=O)COc1ccc(Cl)cc1Cl	0.0069% (inactive)	
COC(=O)c1ccccc1C(=O)O	0.104% (inactive)	
CO/N=C(/C(=O)N[C@@H]1C(=O)N2C(C(=O)[O-])=C(C[n+]3ccn4ncccc43)CS[C@H]12)c1nsc(N)n1		inactive
CC1(C)[C@H]2CC[C@](C)(C2)[C@H]1O	0.0812% [at 95.7 µM] (inactive)	
CC(=O)OC1CCCCC1C(C)(C)C (stereo not given)	-0.0151% (inactive)	
O=C(CCCCC(=O)Nc1c(I)cc(I)c(C(=O)O)c1I)Nc1c(I)cc(I)c(C(=O)O)c1I	-0.218% [at 46 µM] (inactive)	
Fc1ccccc1	-0.226% (inactive)	
CC(S)C(C)S (stereo not given)	0.0284% [at 95.7 µM] (inactive)	
N#Cc1cscn1	0.0069% (inactive)	
CC(C)NCC(O)c1ccc2ccccc2c1 (stereo not given)	0.056% [at 46 µM] (inactive)	
CC1CCc2c(N3CCC(O)CC3)c(F)cc3c(=O)c(C(=O)O)cn1c23 (stereo not given)	0.26% [at 46 µM] (inactive)	
